Laboratory results published in the antibiotic and cytotoxicity screens of Wong et al. (2023).
Out of some 39,000 compounds screened, about 3,300 (8.5%) were called active. The sample holds actives, similar compounds and a random draw of the others, so the mix is not that of the screen.

Tested on: HepG2
Assay: cytotoxicity call (relative viability < 0.9)
Details: 10 µM

Row | Compound | cytotoxicity call
1 | O=C(N[C@H](c1ccc(Cl)cc1)c1ccsc1)C1CCN(Cc2ccc(Oc3ccccc3)cc2)CC1 | inactive
2 | Nc1ncnc2c1ncn2C1OC(COP(=O)(O)O)C(O)C1O (configuration not stated) | inactive
3 | COc1ccc(CN(C)C[C@H]2OCCCC[C@H](C)Oc3ccc(NC(=O)CCC(F)(F)F)cc3C(=O)N([C@@H](C)CO)C[C@H]2C)cc1 | inactive
4 | C[C@H]1CN([C@@H](C)CO)C(=O)c2cc(C#CCN(C)C)cnc2O[C@H]1CN(C)C(=O)Nc1cccc(F)c1 | inactive
5 | O=c1[nH]c2ccc(F)cc2nc1O | inactive
6 | CCc1nc2ccc(C(=O)NC3CCN(Cc4ccccc4)CC3)cn2c1N(C)Cc1cc2ccccc2s1 | active
7 | C[C@H]1CN([C@@H](C)CO)C(=O)Cc2cc(NS(=O)(=O)c3cccs3)ccc2O[C@@H]1CN(C)Cc1ccc(Cl)c(Cl)c1 | inactive
8 | C[C@@H]1CN([C@H](C)CO)S(=O)(=O)c2ccc(C3=CCCCC3)cc2O[C@H]1CN(C)S(=O)(=O)c1cn(C)cn1 | inactive
9 | CCCC#Cc1ccc2c(c1)O[C@@H](CN(C)S(=O)(=O)c1cccc(OC)c1)[C@@H](C)CN([C@@H](C)CO)S2(=O)=O | inactive
10 | C[C@H](CO)N1C[C@H](C)[C@H](CN(C)Cc2ccc(Oc3ccccc3)cc2)Oc2ccc(NS(=O)(=O)c3ccc(Cl)cc3)cc2C1=O | inactive
11 | C#CCN1C(=O)N(C(=O)c2ccccc2)[C@@H]2c3ccccc3O[C@@]1(COCc1ccc(OC)cc1)[C@@H]2CO[Si](C)(C)C(C)(C)C | inactive
12 | O=C(CCCCCCC(=O)Nc1ccc([C@H]2O[C@@H](CSc3ccncc3)C[C@@H](c3ccccc3)O2)cc1)NO | inactive
13 | Cc1ccc(S(=O)(=O)Nc2ccc3c(c2)C(=O)N([C@H](C)CO)C[C@H](C)[C@H](CN(C)Cc2ccc(C(F)(F)F)cc2)O3)cc1 | active
14 | C[C@@H]1CN([C@@H](C)CO)C(=O)c2cc(NC(=O)Nc3cccc4ccccc34)ccc2O[C@@H](C)CCCCO[C@H]1CN(C)C(=O)NC1CCCCC1 | inactive
15 | COc1ccc(S(=O)(=O)Nc2ccc3c(c2)C(=O)N([C@H](C)CO)C[C@@H](C)[C@H](CN(C)C(=O)NC(C)C)O3)cc1 | inactive
16 | CC(C)NC(=O)Nc1ccc2c(c1)C(=O)N([C@H](C)CO)C[C@@H](C)[C@@H](CN(C)Cc1ccc(C(F)(F)F)cc1)OCCCC[C@H](C)O2 | inactive
17 | CC(C)NC(=O)N(C)C[C@H]1OCCCC[C@H](C)Oc2ccc(NC(=O)Nc3ccc(F)cc3)cc2C(=O)N([C@H](C)CO)C[C@@H]1C | inactive
18 | Cc1noc(C)c1S(=O)(=O)N(C)C[C@@H]1Oc2c(NS(=O)(=O)c3ccccc3)cccc2C(=O)N([C@H](C)CO)C[C@@H]1C | inactive
19 | COc1ccccc1OCCNCC(O)COc1cccc2[nH]c3ccccc3c12.O=P(O)(O)O (configuration not stated) | active
20 | C[C@H](CO)N1C[C@H](C)[C@H](CN(C)C(=O)Nc2ccc(C(F)(F)F)cc2)OCCCC[C@H](C)Oc2ccc(NC(=O)c3ccncc3)cc2C1=O | inactive
21 | Cc1ccc(S(=O)(=O)Nc2ccc3c(c2)C(=O)N([C@@H](C)CO)C[C@@H](C)[C@H](CN(C)S(=O)(=O)c2ccc(Cl)cc2)OCCCC[C@@H](C)O3)cc1 | inactive
22 | COc1cccc(CN(C)C[C@H]2OCc3ccccc3-c3c(n(C)c4ccccc34)C(=O)N([C@@H](C)CO)C[C@H]2C)c1 | active
